Experimental data: PubChem BioAssay AID602290 (National Center for Advancing Translational Sciences (NCATS), 2012)
Activity calls are given as the source filed them.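 The calls were made as follows: active = fold change shows a rise in VEGF expression relative to GAPDH, above the control level; inconclusive = expression about equal to the control; inactive = no rise in relative expression.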

experiment: qHTS Assay for Agonists of the Relaxin Receptor RXFP1: VEGF expression; conditions: THP1 cells, VEGF mRNA qRT-PCR, 2 h; stronger effect = higher value
Text: The relaxin hormone is involved in the variety of biological functions in normal tissues and diseases. The role of relaxin is well-established in female reproduction and parturition, mammary gland and endometrial development, maintenance of myometrial quiescence during pregnancy. Relaxin signaling through its G protein-coupled receptor (GPCR) RXFP1 results in ECM remodeling through regulation of collagen deposition, cell invasiveness, proliferation and overall tissue homeostasis. […] Recombinant human relaxin (rhRlx) is currently being tested in clinical trials as a protective agent in congestive heart failure, in treating severe preeclampsia, and as an anti-fibrotic agent in systemic sclerosis.
Upon relaxin binding RXFP1 activation leads to the activation of adenylate cyclase (AC) via Gs. cAMP will activate PKA, which phosphorylates many signaling proteins. Thus, detection of cAMP increase is an easy and reliable indication of relaxin receptor activation. To screen for agonists of the relaxin receptor, a HEK293T cell line stably transfected with RXFP1 was used. RXFP1 activation was assayed by changes in cAMP levels as detected with a time-resolved fluorescence energy transfer (TR-FRET) cAMP detection kit.
After the primary screen and SAR work, a probe and its analogs were tested in this selectivity assay. THP1 cells (human acute monocytic leukemia cell line) were used to analyze the stimulation of VEGF gene expression after treatment with relaxin or compounds. The VEGF stimulation in these cultured […] cells is a well-established property of relaxin.
NIH Chemical Genomics Center [NCGC]
NIH Molecular Libraries Probe Production Centers Network [MLPCN]
Assay Submitter (PI): Alexander Agoulnik
400,000 THP1 cells (0.4 mL at 1x10^6 cells/mL) in test media (RPMI-1640 without phenol red, 0.5% FBS, 1x Pen/Strep, 0.05 mM of 2-mercaptoethanol) were seeded in each well on a 24-well plate. After 24 hours incubation at 37 degrees C, 5% CO2, relaxin or compounds were added for 2 hours. The cells were harvested and RNA was extracted by the Trizol (Invitrogen, Carlsbad, CA) method according to manufacturers' instructions. cDNA was synthesized by using Verso cDNA kit (Thermo Scientific, Waltham, MA) according to manufacturer's protocol. Quantitative real time RT-PCR for VEGF and GAPDH gene expression was done using a Roche LightCycler 480 (Roche Diagnostics, Indianapolis, IN) with the appropriate set of primers and probes spanning different exons. The relative fold change in VEGF mRNA level was calculated by the comparative Ct (2- Ct) method using GAPDH expression for normalization of RNA.

| Compound | fold change |
| --- | --- |
| COc1ccccc1C(=O)Nc1ccccc1C(=O)Nc1cccc(S(=O)(=O)C(F)(F)F)c1 | 1.41 (active) |
| O=C(O)c1cc(-c2ccccc2)nn1CC1CC(c2cccnc2)=NO1 (centres undefined) | 1.01 (inactive) |
| CCCOc1ccccc1C(=O)Nc1ccccc1C(=O)Nc1cccc(S(=O)(=O)C(F)(F)F)c1 | 1.53 (active) |
| COc1ccccc1C(=O)Nc1ccccc1C(=O)Nc1cccc(SC(F)(F)F)c1 | 1.15 (active) |
| CCOc1ccccc1C(=O)Nc1ccccc1C(=O)Nc1cccc(C(F)(F)F)c1 | 1.93 (active) |
| CCCCOc1ccccc1C(=O)Nc1ccccc1C(=O)Nc1cccc(S(=O)(=O)C(F)(F)F)c1 | 1.57 (active) |
| CCOc1ccccc1C(=O)Nc1ccccc1C(=O)Nc1cccc(S(=O)(=O)C(F)(F)F)c1 | 2.33 (active) |
| O=C(Nc1cccc(S(=O)(=O)C(F)(F)F)c1)c1ccccc1NC(=O)c1ccccc1OCC(F)(F)F | 1.24 (active) |
| CC(C)Oc1ccccc1C(=O)Nc1ccccc1C(=O)Nc1cccc(S(=O)(=O)C(F)(F)F)c1 | 2.79 (active) |
